Among all 310,000 compounds or so, about 14,000 (4.5%) showed an effect of 50% or more. The effect is printed as a negative number. The sample holds strong results, similar compounds and a random draw of the others, so the mix is not that of the screen.
molecular target: human ether-à-go-go-related gene (hERG) potassium channel (human, UniProt Q12809); assay: primary screen, population patch clamp on CHO cells stably expressing hERG; higher = less effect of the substance
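Also: peak tail current of the secondary pulse compared with the same well before compound.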

Chain of human ether-à-go-go-related gene (hERG) potassium channel (Q12809 whole entry, looked up): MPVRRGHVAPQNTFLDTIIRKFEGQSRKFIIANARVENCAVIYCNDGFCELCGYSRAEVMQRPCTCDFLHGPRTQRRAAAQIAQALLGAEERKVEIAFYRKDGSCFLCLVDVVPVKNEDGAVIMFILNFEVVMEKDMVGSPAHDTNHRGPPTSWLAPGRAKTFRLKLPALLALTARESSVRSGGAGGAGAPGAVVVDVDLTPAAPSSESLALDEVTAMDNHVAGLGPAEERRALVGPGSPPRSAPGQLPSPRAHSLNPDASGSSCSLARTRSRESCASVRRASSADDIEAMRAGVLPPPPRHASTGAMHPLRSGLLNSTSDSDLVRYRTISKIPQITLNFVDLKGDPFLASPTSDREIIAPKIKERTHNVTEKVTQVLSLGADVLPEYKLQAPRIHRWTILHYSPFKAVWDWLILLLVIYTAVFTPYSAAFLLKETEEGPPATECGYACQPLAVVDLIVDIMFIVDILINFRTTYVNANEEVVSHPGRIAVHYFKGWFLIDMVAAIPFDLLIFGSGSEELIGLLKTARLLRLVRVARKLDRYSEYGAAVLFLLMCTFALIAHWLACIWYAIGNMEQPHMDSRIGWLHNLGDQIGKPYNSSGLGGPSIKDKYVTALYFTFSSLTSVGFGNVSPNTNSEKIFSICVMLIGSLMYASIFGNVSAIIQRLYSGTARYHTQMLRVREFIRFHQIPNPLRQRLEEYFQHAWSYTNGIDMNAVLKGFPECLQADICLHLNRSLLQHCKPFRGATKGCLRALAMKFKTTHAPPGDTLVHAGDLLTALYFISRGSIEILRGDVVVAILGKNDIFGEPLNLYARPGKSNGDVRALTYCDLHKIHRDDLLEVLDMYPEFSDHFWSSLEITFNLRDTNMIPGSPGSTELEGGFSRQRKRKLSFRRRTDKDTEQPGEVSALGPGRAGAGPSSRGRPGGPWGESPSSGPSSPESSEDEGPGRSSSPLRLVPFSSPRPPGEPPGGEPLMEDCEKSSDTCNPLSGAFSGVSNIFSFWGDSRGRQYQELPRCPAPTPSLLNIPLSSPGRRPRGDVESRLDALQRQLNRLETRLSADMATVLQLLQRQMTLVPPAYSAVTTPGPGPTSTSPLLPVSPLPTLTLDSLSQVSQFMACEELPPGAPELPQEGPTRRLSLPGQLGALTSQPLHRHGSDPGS

| Compound | hERG current change (%, negative = inhibition) at 10uM |
| --- | --- |
| CCCCc1cc(=O)oc2c(C)c(OCC(=O)N3CCC(C(N)=O)CC3)ccc12 | -16.7% |
| COc1ccc(C2=NN(C(=O)CCC(=O)O)C(c3ccc([N+](=O)[O-])cc3)C2)cc1 (centres unmarked) | 10.2% |
| Cc1ccc2nc(SCC(=O)NCc3ccco3)nc(=O)n2c1 | 8.08% |
| O=C(Nc1cc(S(=O)(=O)N2CCOCC2)ccc1N1CCOCC1)c1ccc(S(=O)(=O)N2CCCCC2)cc1 | -1.72% |
| CCOc1ccc(CCNC(=O)CN(C)S(=O)(=O)c2cccs2)cc1OCC | 10.2% |
| COc1ccccc1/C=C/C=N/N1CCN(Cc2ccccc2)CC1 | -8.94% |
| O=C(CNC(=O)c1cccc(Br)c1)N/N=C/c1cccnc1 | -14% |
| CCCn1c(N2CCN(Cc3cccc(C)c3)CC2)nc2c1c(=O)[nH]c(=O)n2C | -53% |
| Cc1ccc(N/C=C/C(=O)C(C)(C)C)c(O)c1 | -5.33% |
| COc1ccccc1NC(=O)c1ccc(S(=O)(=O)N(C)c2ccccc2)cc1 | -3.47% |
| Cc1cc(F)ccc1NC(=O)c1ccc(NS(=O)(=O)c2cc(C(C)(C)C)ccc2C)cc1 | 0.887% |
| Cc1ccc(Cn2c(C)nc3c(c2=O)c2nc4ccccc4nc2n3Cc2ccco2)cc1 | 5.72% |
| Cc1ccc(C)c(OCCC(=O)NCCc2ccc(S(N)(=O)=O)cc2)c1 | 10.7% |
| O=C(CSc1ccc(F)cc1)N1CCC(c2nc3ccccc3s2)CC1 | -67.1% |
| Cc1ccc(-c2nn(C)c(=O)c3ccccc23)cc1S(=O)(=O)NCCN1CCOCC1 | -2.69% |
| Cc1ccc(OCC(=O)N2CCN(C3=NS(=O)(=O)c4ccccc43)CC2)cc1 | -60.8% |
| COc1ccc(C(=O)C2CCCN(Cc3ccc(F)cc3F)C2)cc1F (centres unmarked) | -29.8% |
| Oc1cccc(C2c3[nH]c4ccccc4c3CCN2Cc2cnn(-c3ccccc3)c2)c1 (centres unmarked) | -35.3% |
| COCCOCC(O)CN1CCN(c2ccc(C)cc2)CC1.O=C(O)C(=O)O (centres unmarked) | -11.2% |
| O=S(=O)(c1ccc(F)cc1)N1CCN(c2nc(-c3ccc(F)cc3)cs2)CC1 | -8.44% |
| CCCCCCCCCCCCCCCC[n+]1cccc2ccccc21.[I-] | -71.2% |
| Cc1ccc(CN(C(=O)c2cc(=O)c3cc(C)cc(C)c3o2)C2CCS(=O)(=O)C2)cc1 (centres unmarked) | -32.1% |
| CCCCCOc1ccc(/C(C)=N/NC2=NCCN2)cc1 | -39.8% |

| Compound | hERG current change (%, negative = inhibition) at 10uM |
| --- | --- |
| Fc1ccc(C(CCNCc2ccccn2)c2ccc(Cl)cc2)cc1 (centres unmarked) | -77.5% |
| O=C(N/N=C/c1cc(Br)cs1)c1ccc2c(c1)OCCO2 | 10.2% |
| COc1ccc(N2CCN(CCN3C(=O)c4ccccc4C3=O)CC2)cc1 | 17.6% |
| COc1cc(C(=O)Nc2cccnc2)cc(OC)c1OC | 16.3% |
| Cc1ccccc1OCC(O)Cn1c(=N)n(Cc2ccccc2)c2ccccc21.Cl (centres unmarked) | -73% |
| CSc1ccccc1NC(=O)CN(C)CC(=O)Nc1ccc(Cl)cc1[N+](=O)[O-] | -31.6% |
| O=C(Cc1ccc(F)cc1)N/N=C/c1ccncc1 | -8.56% |
| Cc1ccc(N(C(=O)c2cccs2)C2C=CS(=O)(=O)C2)cc1 (centres unmarked) | -24.4% |
| Cc1ccccc1NC(=O)CSc1nnc(-c2ccccc2)n1-c1ccccc1 | -51.4% |
| CN(C)c1cc(-c2ccc(Br)cc2)oc(=O)c1Cl | 15.5% |
| O=C(CCNC(=O)c1ccc(Br)cc1)Nc1cccc(S(=O)(=O)N2CCCCC2)c1 | -36.1% |
| COc1ccc(OC)c(S(=O)(=O)N2CCCC(C(=O)NCc3ccco3)C2)c1 (centres unmarked) | -5.29% |
| Cc1ccc2c(cnn2C(=O)CCCC(=O)NC(C)c2ccccc2)c1 (centres unmarked) | -5.97% |
| Cc1ccc(F)cc1NC(=O)CN1C(=O)NC2(CCCc3ccccc32)C1=O (centres unmarked) | -1.5% |
| Cn1c(Cc2cccs2)nnc1SC/C=C/c1ccccc1 | -0.882% |
| Cc1cccc(-c2nn(-c3ccccc3)cc2C(=O)NCC(c2cccs2)N2CCOCC2)c1 (centres unmarked) | -4.33% |
| O=C(c1ccccc1)N(Cc1cccnc1)C1(C(=O)Nc2ccccc2)CCCCC1 | 5.29% |
| O=C(NN1CC(C(=O)OCc2ccc(Cl)cc2Cl)CC1=O)c1ccccc1 (centres unmarked) | -16.5% |
| Cl.O=C(CCc1ccc(S(=O)(=O)N2CCOCC2)cc1)N1CCN(Cc2ccc3c(c2)OCO3)CC1 | -34.3% |
| Cc1ccc(S(=O)(=O)N(CC(=O)Nc2cccnc2)c2ccccc2C)cc1 | -16.4% |
| O=C(c1ccc(CN2CCOCC2)cc1)N1CCN(Cc2ccccc2)CC1 | 15.4% |
| Cc1cc(NCCCn2ccnc2)n2nc(-c3ccc(F)cc3)cc2n1 | -14% |
| CC(C)(C)c1nc2ccc([N+](=O)[O-])cc2[nH]1 | -77.7% |

| Compound | hERG current change (%, negative = inhibition) at 10uM |
| --- | --- |
| O=c1[nH]c(N/N=C\c2ccc3c(c2)OCO3)nc2ccccc12 | -70.7% |
| Cc1ccc(-c2csc(NC(=O)c3cc([N+](=O)[O-])ccc3N3CCOCC3)n2)cc1 | 15.4% |
| CCOC(=O)CN(C(=O)CN1CCC(n2nnc3cc(C)ccc32)CC1)c1ccccc1 | -53.8% |
| S=c1oc(-c2ccncc2)nn1CCc1ccncc1 | 13% |
| O=C(COC(=O)CNC(=O)c1ccc(Cl)cc1Cl)NC1CCCCCCC1 | 15.8% |
| COc1cc(/C=C(\C#N)C(=O)Nc2ccc3ccccc3c2)c([N+](=O)[O-])cc1OC | 8.14% |
| C=C(C)Cn1c(=O)c2c(nc3n2CCCN3CCc2ccccc2)n(C)c1=O | -73.3% |
| O=C(Nc1ccc(F)c(F)c1)C1CCN(S(=O)(=O)c2cccs2)CC1 | -53.7% |
| CN(C)c1ccc(NC(=S)c2ccc3ccccc3n2)cc1 | 12.2% |
| COc1ccccc1/C=N/NC(=O)C1=NNC(c2ccccc2)(c2ccccc2)C1 | 2.43% |
| CC(=O)c1cccc(NC(=O)N2C3CCCC2CC(NC(=O)C2CC2)C3)c1 (centres unmarked) | 17.2% |
| O=C(CCCOc1ccccc1)Nc1ccc(Cl)cn1 | -3.18% |
| Cl.N=c1sccn1CC(=O)Nc1ccc(SC(F)F)cc1 | -62.1% |
| COc1cccc(CNC(=O)CN(C)S(=O)(=O)c2ccc3c(c2)n(C)c(=O)c(=O)n3C)c1 | 10.3% |
| O=C(Nc1ccc(Cl)cc1)c1cccnc1N1CCCCC1 | -13.3% |
| O=C(COC(=O)CNS(=O)(=O)c1ccc(F)c(F)c1F)Nc1ccc(OC(F)F)cc1 | -65.2% |
| COc1ccc(OCC(=O)N2CCN(C(=O)COc3ccc(Br)cc3)CC2)cc1 | -71.9% |
| COc1ccc(-c2nn(-c3ccccc3)cc2/C=N/N=C(N)N)cc1OC | -27.8% |
| Cc1cc(NC(=O)C2CCCN2C(=O)Nc2c(C)cccc2C)ccc1-n1cnnn1 (centres unmarked) | -10.9% |
| CCN(CC)C(=O)c1ccc(CS(=O)(=O)c2ccc(OC)cc2)o1 | -0.122% |
| CCCn1ncc(CN2CCCC(C(=O)c3cccc(OC)c3)C2)c1C (centres unmarked) | -67.8% |
| COc1ccc(OC)c(C2N(c3cc(C)on3)C(=O)C3CCCN32)c1 (centres unmarked) | 10.8% |
| Cc1ccccc1NCN1C(=O)C2CCC(C)(C1=O)C2(C)C (centres unmarked) | -0.978% |

| Compound | hERG current change (%, negative = inhibition) at 10uM |
| --- | --- |
| COC(C(=O)Nc1ccc(F)cc1)c1ccccc1 (centres unmarked) | -0.691% |
| Cc1ccc(S(=O)(=O)N2CCOC2CNC(=O)C(=O)NCCN2CCOCC2)cc1 (centres unmarked) | 10.6% |
| Cn1c(CN2CCN(C(=O)c3ccccc3Cl)CC2)nc2cc([N+](=O)[O-])ccc21 | -70.7% |
| COc1cc(-c2noc(C)c2C#CCO)cc(OC)c1OC | 6.47% |
| CCCCN(CCCC)CCNC(=O)CSCc1ccc(C)cc1.O=C(O)C(=O)O | -63.2% |
| CN1CCN(S(=O)(=O)c2ccc(=O)[nH]c2)CC1 | 7.85% |
| COc1ccc(CCNC(=O)c2cc(-c3ccc4c(c3)OCO4)on2)cc1OC | -4.11% |
| CCOC(=O)C1=NN(c2ccccc2)C(c2ccccc2)CC1=O (centres unmarked) | 5.31% |
| CCN(CC)S(=O)(=O)c1ccc(N2CCN(c3ccccc3O)CC2)nc1 | -52.8% |
| O=C(Nc1nnc(-c2cccs2)o1)c1cccc(F)c1 | 11.8% |
| C=CCSc1ncnc2sc(C)c(C)c12 | 9.87% |
| COc1ccc(C(=O)NC2CC2)cc1OC1CCN(Cc2ccccc2)CC1 | -81.6% |
| O=C(O)CSCC(=O)N1CCCN(c2nc3ccc(Cl)cc3s2)CC1 | 5.89% |
| CCc1cc(C(c2cccc(OC)c2)N2CCOCC2)c(NC(=O)c2ccccc2)s1 (centres unmarked) | -1.91% |
| COc1ccc(OC)c(CN2CCC(C(=O)N(C)CCc3ccc(OC)c(OC)c3)CC2)c1.O=C(O)C(=O)O | -11.5% |
| COCCCn1c(N)c(C(=O)NCc2ccco2)c2nc3ccccc3nc21 | 4.53% |
| COc1ccc(CN(C#N)c2nc(C)cc(C)n2)cc1 | 14.1% |
| O=c1cc(CSc2ccc(Cl)cc2)nc(-c2ccccn2)[nH]1 | -0.0469% |
| COc1cc(OC)cc(C(=O)N[C@H](C(=O)Nc2cccc(S(=O)(=O)N3CCCC3)c2)C(C)C)c1 | 2.47% |
| CCCn1c(SCC(=O)Nc2nc3c(s2)CCCC3)nc2c1c(=O)n(C)c(=O)n2C | -1.39% |

— PMC4336329 (PLoS ONE, 2015)
